Source: PMC5540273 (PLoS ONE, 2017)

What was measured:
Details in all cases: concentration: 1 μM, replicates: in singlicate; n = 1
STK16 = system: STK16
STK33 = system: STK33
STK35 = system: STK35
STK36 = system: STK36
STK39 = system: STK39
SYK = system: SYK
SgK110 = system: SgK110
TAK1 = system: T1, TAK1
T1 construct: gene MAP3K7

TAOK1 = system: TAOK1
TAOK2 = system: TAOK2
TAOK3 = system: TAOK3
TBK1 = system: TBK1
TEC = system: TEC
TESK1 = system: TESK1
TGFBR1 = system: TGFBR1
TGFBR2 = system: TGFBR2
TIE1 = system: TIE1
TIE2 = system: T2, TIE2
T2 construct: gene TEK

TLK1 = system: TLK1
TLK2 = system: TLK2
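Note: KINOMEscan kinase panel screen.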

SMILES	%Inh (STK16) [%]	%Inh (STK33) [%]	%Inh (STK35) [%]	%Inh (STK36) [%]	%Inh (STK39) [%]	%Inh (SYK) [%]	%Inh (SgK110) [%]	%Inh (TAK1) [%]	%Inh (TAOK1) [%]	%Inh (TAOK2) [%]	%Inh (TAOK3) [%]	%Inh (TBK1) [%]	%Inh (TEC) [%]	%Inh (TESK1) [%]	%Inh (TGFBR1) [%]	%Inh (TGFBR2) [%]	%Inh (TIE1) [%]	%Inh (TIE2) [%]	%Inh (TLK1) [%]	%Inh (TLK2) [%]
CN(C)CCN(C)C(=O)c1cc(-c2ccncc2)c(-c2ccc(Cl)c(O)c2)o1.Cl.Cl [SB-710397]	4	0	0	0	33	17	6	0	0	0	0	0	6	43	0	72	7	0	0	0
Cc1cccc(-c2nc(Nc3cccc(C(N)=O)c3)c3ccccc3n2)n1 [GW876019]	0	29	0	0	0	14	41	0	0	30	0	40	2	0	–	15	0	41	0	4
Cn1ccc2ncnc(Oc3ccc(NC(=O)Nc4ccccc4)cc3)c21	9	17	17	0	0	12	2	4	0	0	0	30	0	1	0	0	0	0	2	0
COc1ccc2nc(-c3cccc(C)n3)nc(Nc3ccncc3)c2c1 [GSK204919]	1	0	5	0	7	10	2	0	0	0	0	3	8	26	–	10	9	0	0	0
Cc1cccc(-c2nc(Nc3ccncc3)c3ccccc3n2)n1 [GW855857]	7	2	0	5	0	14	0	0	0	17	0	41	10	14	–	95.7	20	27	0	0
Cc1c(O)cccc1Nc1ccnc2ccc(C(F)(F)F)cc12.Cl [GW466413]	0	0	0	0	3	0	0	0	0	0	0	0	0	10	2	8	12	0	14	0
COc1ccccc1CNC(=O)c1cc(C(=O)c2ccccc2C)c[nH]1 [GSK364507]	11	0	0	0	14	16	0	0	0	0	0	19	0	36	9	0	0	0	0	0
Cc1cccc(-c2nc(-c3ccc(S(C)(=O)=O)cc3)sc2-c2ccnc(NCCc3ccccc3)c2)c1	13	0	9	11	1	0	9	0	0	12	0	24	0	11	26	0	14	19	6	4
CC1=C(C(=O)Nc2cc3cn[nH]c3cc2F)C(c2ccc(C(F)(F)F)cc2)CC(=O)N1 (stereo not drawn) [GSK429286]	14	0	0	0	20	4	0	0	0	0	0	4	18	30	0	0	12	0	10	0
COc1cc2ncnc(Nc3ccc4nc(-c5ccccc5)[nH]c4c3)c2cc1OC.Cl [GW282450]	19	0	0	0	0	43	0	23	0	0	0	12	0	20	0	0	1	0	0	0
Cc1cccc(-c2cc(Nc3ccncc3)c3ccccc3n2)n1 [GSK223675]	19	0	0	0	0	2	0	0	0	0	0	28	0	63	–	0	0	0	21	0
Cc1nnc(-c2ccc3occ(-c4ccc(S(C)=O)cc4)c3c2)[nH]1 (stereo not drawn)	11	0	22	3	0	0	0	7	0	0	0	0	13	2	10	0	0	5	14	0
Cc1cc(NCC(c2ccccc2)c2ccccc2)nc(NCc2ccc(C(F)(F)F)cc2)n1 [GW497681]	18	0	0	0	0	0	0	0	0	0	0	22	0	13	22	0	0	0	9	0
Cn1ccc2ncnc(Oc3cccc(C(=O)Nc4ccccc4)c3)c21	0	7	0	0	0	2	0	13	0	0	0	0	11	0	8	0	0	0	5	7
